Source: PubChem BioAssay AID1159580 (chemical genetic matrix, 2015)
The whole screen tested about 5,500 compounds, of which about 2,000 (36%) were called active. Another 18% or so got no clear call; they are omitted. Cut-off read from the data, not from the text of the source: active = normalized growth mostly below about 0.91 (no sharp cut-off); inconclusive = no clear call, values can overlap the other calls; inactive = mostly above about 0.92. The list shows a part of the results.

Experiment: chemical genetic growth profiling, strain panel (AID 1159580);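 note: tested at 20 µM; growth read once vehicle control cultures reached saturation at 30 °C; 1 = growth at the plate median or of vehicle wells; lower values mean less growth of the strain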
Conditions: S. cerevisiae deletion strains, growth OD

Measured: normalized growth

CC1(C)CCC[C@@]2(C)C1[C@@H](O)C[C@]1(C)C2CC[C@@H]2[C@@]3(C)CC[C@H](C(C)(C)O)[C@@H]3CC[C@@]21C (some centres not stated)
inactive: locus YAL013W, strain DEP1, stronger effect = lower value 0.998 | locus YBR021W, strain FUR4, stronger effect = lower value 1.07 | locus YBR229C, strain ROT2, stronger effect = lower value 1 | locus YCL029C, strain bik1, stronger effect = lower value 0.971 | locus YDL035C, strain GPR1, stronger effect = lower value 1.01 | locus YDL074C, strain BRE1, stronger effect = lower value 1.02 | locus YDL101C, strain DUN1, stronger effect = lower value 1 | locus YDL185W, strain tfp1, stronger effect = lower value 0.943 | locus YDL192W, strain arf1, stronger effect = lower value 0.993 | locus YDR101C, strain arx1, stronger effect = lower value 1.01 | locus YDR150W, strain NUM1, stronger effect = lower value 0.992 | locus YDR162C, strain NBP2, stronger effect = lower value 1.04 | locus YDR318W, strain mcm21, stronger effect = lower value 1 | locus YDR388W, stronger effect = lower value 0.986 | locus YDR502C, strain sam2, stronger effect = lower value 0.989 | locus YEL061C, strain CIN8, stronger effect = lower value 1 | locus YER110C, stronger effect = lower value 0.977 | locus YER155C, strain BEM2, stronger effect = lower value 1.01 | locus YER167W, strain BCK2, stronger effect = lower value 0.997 | locus YGL078C, strain dbp3, stronger effect = lower value 1 | locus YGL086W, strain mad1, stronger effect = lower value 1.05 | locus YGL248W, strain PDE1, stronger effect = lower value 1 | locus YGR135W, strain pre9, stronger effect = lower value 0.993 | locus YGR252W, strain gcn5, stronger effect = lower value 1.06 | locus YHR030C, strain SLT2, stronger effect = lower value 0.992 | locus YHR079C, strain IRE1 (second series), stronger effect = lower value 1.01 | locus YHR094C, strain hxt1, stronger effect = lower value 0.981 | locus YHR129C, strain ARP1, stronger effect = lower value 0.997 | locus YHR200W, strain rpn10, stronger effect = lower value 0.984 | locus YIL066C, strain RNR3, stronger effect = lower value 1.03 | locus YIL073C, strain SPO22, stronger effect = lower value 0.941 | locus YIL125W, strain kgd1, stronger effect = lower value 0.972 | locus YIR030C, strain dcg1, stronger effect = lower value 0.996 | locus YJL095W, strain BCK1, stronger effect = lower value 1.02 | locus YJL134W, strain LCB3, stronger effect = lower value 0.991 | locus YJL168C, strain set2, stronger effect = lower value 1.01 | locus YJL187C, strain SWE1 (second series), stronger effect = lower value 1 | locus YJR043C, strain POL32, stronger effect = lower value 1.03 | locus YKL009W, strain mrt4, stronger effect = lower value 1.05 | locus YKL068W, stronger effect = lower value 0.98 | locus YKL085W, strain MDH1 (second series), stronger effect = lower value 1.04 | locus YKL085W, strain MDH1, stronger effect = lower value 1.04 | locus YKL190W, strain CNB1, stronger effect = lower value 0.997 | locus YKR001C, strain vps1, stronger effect = lower value 1.03 | locus YLR039C, strain RIC1, stronger effect = lower value 1.05 | locus YLR058C, strain SHM2, stronger effect = lower value 0.996 | locus YLR102C, strain apc9, stronger effect = lower value 0.995 | locus YLR262C, strain YPT6, stronger effect = lower value 1.04 | locus YLR268W, strain sec22, stronger effect = lower value 0.986 | locus YLR330W, strain CHS5, stronger effect = lower value 0.983 | locus YLR342W, strain FKS1 (second series), stronger effect = lower value 1.01 | locus YLR371W, strain rom2, stronger effect = lower value 0.984 | locus YLR418C, strain cdc73, stronger effect = lower value 1.06 | locus YML016C, strain PPZ1, stronger effect = lower value 0.995 | locus YML032C, strain rad52, stronger effect = lower value 0.983 | locus YML124C, strain tub3, stronger effect = lower value 1.01 | locus YMR078C, strain ctf18, stronger effect = lower value 1.01 | locus YMR223W, strain ubp8, stronger effect = lower value 0.998 | locus YMR263W, strain SAP30, stronger effect = lower value 1 | locus YMR307W, strain GAS1, stronger effect = lower value 1.12 | locus YNL067W, strain RPL9B, stronger effect = lower value 1.02 | locus YNL153C, strain GIM3, stronger effect = lower value 1.02 | locus YNL233W, strain BNI4, stronger effect = lower value 1.03 | locus YNL250W, strain rad50, stronger effect = lower value 0.982 | locus YNL271C, strain bni1, stronger effect = lower value 0.997 | locus YNL298W, strain CLA4, stronger effect = lower value 0.975 | locus YNL307C, strain MCK1, stronger effect = lower value 0.996 | locus YNL322C, strain KRE1, stronger effect = lower value 1 | locus YNR052C, strain pop2, stronger effect = lower value 0.994 | locus YOL012C, strain htz1 1.13 | locus YOL147C, strain pex11, stronger effect = lower value 0.993 | locus YOR061W, strain CKA2, stronger effect = lower value 0.999 | locus YOR069W, strain VPS5, stronger effect = lower value 0.993 | locus YOR136W, strain idh2, stronger effect = lower value 0.988 | locus YOR144C, strain elg1, stronger effect = lower value 0.997 | locus YOR184W, strain ser1, stronger effect = lower value 1.01 | locus YOR316C, strain cot1, stronger effect = lower value 0.985 | locus YPR119W, strain clb2, stronger effect = lower value 1 | locus YPR141C, strain kar3, stronger effect = lower value 0.982 | locus YPR163C, strain tif3, stronger effect = lower value 0.99 | locus YPR167C, strain met16, stronger effect = lower value 0.989 | strain wtn01, stronger effect = lower value 0.986
